# Values joined by “and” are separate entries in the source; they are usually repeats but may differ in a detail not shown here. Identical values can stand only once. About 2,000 (36%) of roughly 5,500 compounds were called active. Inconclusive results (about 18%) are left out. The list shows a part of the results. A number with no mark means an inactive call. Rule as the data show it: active = normalized growth mostly below about 0.91 (no sharp cut-off); inconclusive = no clear call, values can overlap the other calls; inactive = mostly above about 0.92.
# Assay: chemical genetic growth profiling, strain panel (AID 1159580);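 also: tested at 20 µM; growth read once vehicle control cultures reached saturation at 30 °C; 1 = growth at the plate median or of vehicle wells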
# Settings: S. cerevisiae deletion strains, growth OD
smiles,measurement,setting,value
COc1cc(OC)c2ccc(=O)oc2c1,normalized growth,"locus YAL013W, strain DEP1, stronger effect = lower value",1.01
same,normalized growth,"locus YAL021C, strain ccr4, stronger effect = lower value",1
same,normalized growth,"locus YAL026C, strain drs2, stronger effect = lower value",0.964
same,normalized growth,"locus YAL030W, strain snc1, stronger effect = lower value",0.976
same,normalized growth,"locus YBL061C, strain skt5, stronger effect = lower value",0.966
same,normalized growth,"locus YBR009C, strain hhf1, stronger effect = lower value",0.935
same,normalized growth,"locus YBR021W, strain FUR4, stronger effect = lower value",0.949
same,normalized growth,"locus YBR023C, strain chs3, stronger effect = lower value",0.964
same,normalized growth,"locus YBR171W, strain sec66, stronger effect = lower value",0.972
same,normalized growth,"locus YBR229C, strain ROT2, stronger effect = lower value",1.01
same,normalized growth,"locus YBR231C, strain swc5, stronger effect = lower value",0.963
same,normalized growth,"locus YBR279W, strain paf1, stronger effect = lower value",0.973
same,normalized growth,"locus YCL011C, strain gbp2, stronger effect = lower value",0.962
same,normalized growth,"locus YCL016C, strain dcc1, stronger effect = lower value",0.968
same,normalized growth,"locus YCL029C, strain bik1, stronger effect = lower value",1
same,normalized growth,"locus YCL061C, strain MRC1, stronger effect = lower value",0.974
same,normalized growth,"locus YCL069W, strain vba3, stronger effect = lower value",0.992
same,normalized growth,"locus YCR088W, strain abp1, stronger effect = lower value",0.984
same,normalized growth,"locus YDL005C, strain med2, stronger effect = lower value",0.987
same,normalized growth,"locus YDL035C, strain GPR1, stronger effect = lower value",0.99
same,normalized growth,"locus YDL040C, strain nat1, stronger effect = lower value",0.974
same,normalized growth,"locus YDL074C, strain BRE1, stronger effect = lower value",0.979
same,normalized growth,"locus YDL101C, strain DUN1, stronger effect = lower value",1.01
same,normalized growth,"locus YDL134C, strain PPH21, stronger effect = lower value",0.992
same,normalized growth,"locus YDL185W, strain tfp1, stronger effect = lower value",0.982
same,normalized growth,"locus YDL192W, strain arf1, stronger effect = lower value",0.988
same,normalized growth,"locus YDR001C, strain nth1, stronger effect = lower value",0.975
same,normalized growth,"locus YDR069C, strain doa4, stronger effect = lower value",0.951
same,normalized growth,"locus YDR101C, strain arx1, stronger effect = lower value",0.994
same,normalized growth,"locus YDR137W, strain rgp1, stronger effect = lower value",0.922
same,normalized growth,"locus YDR150W, strain NUM1, stronger effect = lower value",1
same,normalized growth,"locus YDR159W, strain sac3, stronger effect = lower value",0.971
same,normalized growth,"locus YDR162C, strain NBP2, stronger effect = lower value",1
same,normalized growth,"locus YDR195W, strain ref2",1.19 [resistant] (active)
same,normalized growth,"locus YDR297W, strain sur2, stronger effect = lower value",0.978
same,normalized growth,"locus YDR318W, strain mcm21, stronger effect = lower value",1
same,normalized growth,"locus YDR334W, strain swr1, stronger effect = lower value",0.962
same,normalized growth,"locus YDR335W, strain msn5, stronger effect = lower value",0.974
same,normalized growth,"locus YDR388W, stronger effect = lower value",1.01
same,normalized growth,"locus YDR392W, strain spt3, stronger effect = lower value",0.736 (active)
same,normalized growth,"locus YDR502C, strain sam2, stronger effect = lower value",0.989
same,normalized growth,"locus YEL003W, strain gim4, stronger effect = lower value",0.973
same,normalized growth,"locus YEL037C, strain rad23, stronger effect = lower value",0.961
same,normalized growth,"locus YEL061C, strain CIN8 (second series), stronger effect = lower value",0.964
same,normalized growth,"locus YEL061C, strain CIN8, stronger effect = lower value",1
same,normalized growth,"locus YER015W, strain faa2, stronger effect = lower value",0.973
same,normalized growth,"locus YER016W, strain bim1, stronger effect = lower value",0.975
same,normalized growth,"locus YER110C, stronger effect = lower value",0.983
same,normalized growth,"locus YER111C, strain swi4, stronger effect = lower value",0.965
same,normalized growth,"locus YER155C, strain BEM2 (second series), stronger effect = lower value",0.661 (active)
same,normalized growth,"locus YER155C, strain BEM2, stronger effect = lower value",0.999
same,normalized growth,"locus YER167W, strain BCK2, stronger effect = lower value",1.02
same,normalized growth,"locus YFR010W, strain ubp6, stronger effect = lower value",0.951
same,normalized growth,"locus YGL078C, strain dbp3, stronger effect = lower value",0.995
same,normalized growth,"locus YGL086W, strain mad1, stronger effect = lower value",1
same,normalized growth,"locus YGL167C, strain pmr1, stronger effect = lower value",0.965
same,normalized growth,"locus YGL173C, strain kem1, stronger effect = lower value",0.945
same,normalized growth,"locus YGL227W, strain vid30, stronger effect = lower value",0.974
same,normalized growth,"locus YGL240W, strain doc1, stronger effect = lower value",0.868 (active)
same,normalized growth,"locus YGL248W, strain PDE1, stronger effect = lower value",1.01
same,normalized growth,"locus YGL253W, strain hxk2, stronger effect = lower value",0.974
same,normalized growth,"locus YGR078C, strain PAC10, stronger effect = lower value",0.989
same,normalized growth,"locus YGR135W, strain pre9, stronger effect = lower value",0.977
same,normalized growth,"locus YGR229C, strain SMI1, stronger effect = lower value",0.993
same,normalized growth,"locus YGR252W, strain gcn5, stronger effect = lower value",0.846
same,normalized growth,"locus YHR013C, strain ard1, stronger effect = lower value",0.944
same,normalized growth,"locus YHR027C, strain rpn1, stronger effect = lower value",0.981
same,normalized growth,"locus YHR030C, strain SLT2, stronger effect = lower value",1.01 and 0.997
same,normalized growth,"locus YHR079C, strain IRE1 (second series), stronger effect = lower value",1.01
same,normalized growth,"locus YHR079C, strain IRE1, stronger effect = lower value",0.989
same,normalized growth,"locus YHR094C, strain hxt1, stronger effect = lower value",1
same,normalized growth,"locus YHR129C, strain ARP1, stronger effect = lower value",1.01
same,normalized growth,"locus YHR142W, strain chs7, stronger effect = lower value",0.955
same,normalized growth,"locus YHR200W, strain rpn10, stronger effect = lower value",0.988
same,normalized growth,"locus YIL066C, strain RNR3, stronger effect = lower value",1.01
same,normalized growth,"locus YIL073C, strain SPO22, stronger effect = lower value",0.982
same,normalized growth,"locus YIL125W, strain kgd1, stronger effect = lower value",1
same,normalized growth,"locus YIR030C, strain dcg1, stronger effect = lower value",1
same,normalized growth,"locus YJL092W, strain hpr5, stronger effect = lower value",0.972
same,normalized growth,"locus YJL095W, strain BCK1 (second series), stronger effect = lower value",0.98
same,normalized growth,"locus YJL095W, strain BCK1, stronger effect = lower value",0.985 and 1.01
same,normalized growth,"locus YJL115W, strain asf1, stronger effect = lower value",0.969
same,normalized growth,"locus YJL129C, strain trk1, stronger effect = lower value",0.995
same,normalized growth,"locus YJL134W, strain LCB3, stronger effect = lower value",1.01
same,normalized growth,"locus YJL154C, strain vps35, stronger effect = lower value",0.984
same,normalized growth,"locus YJL164C, strain tpk1, stronger effect = lower value",0.962
same,normalized growth,"locus YJL166W, strain qcr8, stronger effect = lower value",0.945
same,normalized growth,"locus YJL168C, strain set2, stronger effect = lower value",1
same,normalized growth,"locus YJL187C, strain SWE1 (second series), stronger effect = lower value",1.01
same,normalized growth,"locus YJL187C, strain SWE1, stronger effect = lower value",0.97
same,normalized growth,"locus YJR043C, strain POL32, stronger effect = lower value",0.993
same,normalized growth,"locus YJR066W, strain TOR1, stronger effect = lower value",0.958

# From PubChem BioAssay AID1159580 (chemical genetic matrix, 2015)
